# Screening results (PubChem BioAssay)
# A selection: hits, their analogues and other compounds. The true share with any hit is near 0.45%.
# FadD28 binding = inhibitors of Mycobacterium tuberculosis FadD28 bisubstrate binding; inhibition, % at 12.5 µM; AID 588549; 360,000 tested, 0.22% active; FadD28 bisubstrate probe binding, fluorescence polarization; in the data active = inhibition above about 8.5%, passing the limit was not always enough; inconclusive = no clear call, values can overlap the other calls
# Y pestis TopoI = Y. pestis Topo-I inhibition via cleavage products; activity, % at 10 µM; 360,000 tested, 0.064% active; Y. pestis Topo-I cleavage product accumulation, plate reader; in the data active = activity above about 50%, passing the limit was not always enough; inconclusive = no clear call, values can overlap the other calls
# Mtb BioA inh = blocks M. tuberculosis BioA enzyme activity; purified M. tuberculosis BioA enzyme, plate reader; 360,000 tested, 0.096% active; AID 602481; inhibition, % at 9.99 µM; in the data active = inhibition above about 40%; inconclusive = no clear call, values can overlap the other calls
# TcdB GH inh = blocks C. difficile toxin B glycohydrolase activity; inhibition, % at 9.99 µM; TcdB glycohydrolase enzymatic assay, plate reader; AID 652162; 350,000 tested, 0.24% active; P18177; in the data active = inhibition above about 10%
# Starred values were filed as active, the others as inactive; ? = inconclusive; / = not tested or not shown.
SMILES,FadD28 binding,Y pestis TopoI,Mtb BioA inh,TcdB GH inh
COc1ccccc1C#Cc1ccc([C@H]2[C@@H](CO)N3CCCCN(C(=O)C4CCC4)C[C@@H]23)cc1,/,/,-2,0
CC[n+]1ccc(/C=C/c2ccc(N(C)C)cc2)c2ccccc21,1,-38,/,15*
O=C(C[C@H]1CC[C@H](NC(=O)CN2CCOCC2)[C@@H](CO)O1)NCc1cccc(F)c1,/,/,-1,1
CCOC(=O)N1CCN=C1SCc1ccc(Cl)c(Cl)c1,-3,1,0,12*
O=C(O)c1ccc(N/N=C/c2ccc(-c3cccc(Cl)c3)o2)cc1,9.9*,-14,4,-1
Cc1ccc(NC(=O)C2CCN(S(=O)(=O)c3cccs3)CC2)cc1,0,11,/,1
S=c1nc(-c2ccc(Cl)cc2)[nH][nH]1,-2,4,0,12*
COc1cc(C(O)c2nc3ccccc3s2)cc(OC)c1OC (configuration not stated),24*,-6,2,0
COCC#Cc1ccc2c(c1)O[C@@H](CN(C)Cc1ccc(F)cc1)[C@H](C)CN([C@@H](C)CO)S2(=O)=O,/,/,5,1
C[C@@H]1CN([C@@H](C)CO)C(=O)c2cc(C#Cc3cccnc3)cnc2O[C@@H]1CN(C)S(C)(=O)=O,/,/,5,0
O=C(N[C@H]1CC[C@H](CCNC(=O)c2cnccn2)O[C@H]1CO)c1ccc2c(c1)OCO2,/,/,-1,0
COc1c(N2CCN(C(=S)NCc3ccccc3)C(C)C2)c(F)cc2c(=O)c(C(=O)O)cn(C3CC3)c12 (configuration not stated),-1,62*,0,/
COc1ccc(Br)cc1C(=O)N/N=C/c1cccnc1,/,-3,24,0
O=C(O)COc1ccc(Br)cc1CP(=O)(c1ccccc1)c1ccccc1,-2,0,/,0
COc1ccc(C(O)(C(C)C)C(CN2CCOCC2)c2ccc(Cl)cc2)cc1 (configuration not stated),-5,23,0,0
Cn1cccc1/C=C1\SC(=S)N(NC(=O)c2ccccc2Cl)C1=O,-9,-1,/,/
CC(C)NC(=O)Nc1ccc2c(c1)CC(=O)N([C@@H](C)CO)C[C@H](C)[C@H](CN(C)Cc1ccc(C(=O)O)cc1)O2,/,/,2,1
Cc1ccccc1COc1ccc2oc(C)c(C(=O)O)c2c1,0,-10,/,12*
C[C@H](CO)N1C[C@H](C)[C@H](CN(C)C(=O)NC2CCCCC2)Oc2ccc(NC(=O)CCC(F)(F)F)cc2CC1=O,/,/,0,0
COc1ccc(CN=Cc2c(C(=O)O)[nH]c3ccccc23)cc1,-4,9,/,2
CC(=O)Nc1ccc2c(c1)C(=O)N(C)[C@H]1CC[C@H](CC(=O)NCC3CC3)O[C@H]1CO2,/,/,17,0
CCOC(=O)c1cc2c(ccn2C)n1Cc1ccc(Cl)cc1,2,5,/,3
C[C@H]1CN([C@@H](C)CO)S(=O)(=O)c2ccc(C3=CCCC3)cc2O[C@@H]1CN(C)C(=O)C1CCOCC1,/,/,2,-1
Cc1nn(Cc2ccc(F)cc2)c(Cl)c1/C=N/NC(=O)c1cccnc1,-3,-3,98*,2
NS(=O)(=O)c1ccc(CCNC(=O)c2ccc(CS(=O)(=O)c3ccc(Br)cc3)o2)cc1,-5,8,0,12*
SMILES,FadD28 binding,Y pestis TopoI,Mtb BioA inh,TcdB GH inh
CCCNC(=O)Nc1ccc2c(c1)OC[C@H](C)N(Cc1cccnc1)C[C@H](C)[C@H](OC)CN(C)C2=O,/,/,0,/
CC(C)NC(=O)N(C)C[C@@H]1Oc2ncc(-c3ccc(C(=O)N(C)C)cc3)cc2C(=O)N([C@@H](C)CO)C[C@@H]1C,/,/,0,2
Cc1csc(N=Nc2ccc(N(C)C)cc2)[n+]1[O-],-2,-30,/,13*
C=CCOc1ccc(/C=C/C(=O)OCC(=O)NCCCc2ccccc2)cc1,-2,53*,-1,1
CCOC(=O)c1nnn(-c2nonc2N)c1-c1ccccc1Cl,-3,-2,/,16*
CC(=O)N1CCN(c2ccc(S(C)(=O)=O)cc2[N+](=O)[O-])CC1,-3,-5,10,11*
COc1cc(-c2nc3ccccn3c2N)ccc1O,1,2,0,1
Cc1cc(C)nc(NC(N)=NC(C)c2ccccc2)n1 (configuration not stated),/,/,/,1
O=C(CNc1ccccc1C(=O)O)c1ccccc1,0,-1,-1,0
Cc1ccc(NC(=O)COC(=O)CCC2CCCC2)c(Br)c1,1,70*,/,-3
C[C@@H]1CN([C@@H](C)CO)S(=O)(=O)c2ccc(-c3cncnc3)cc2O[C@@H]1CN(C)C(=O)Cc1ccccc1,/,/,2,-1
O=C(Nc1ccc2ccccc2c1)c1cccnc1,-2,3,17,/
CCS(=O)(=O)Nc1ccc2c(c1)C(=O)N(C)[C@@H]1CC[C@@H](CC(=O)NC3CCCCC3)O[C@@H]1CO2,/,/,-1,0
COc1ccc(/C=C/C(=O)OCC(=O)NCCCc2ccccc2)cc1OC,0,9,0,1
c1ccc(CN=C2NN=C(c3ccccc3)CS2)cc1,0,3,/,0
COC(=O)C1=C(c2ccc(-c3ccccc3)c(F)c2)C[C@@H]2CC[C@H]1N2C(=O)NCc1ccco1,-2,56*,0,-1
C/C(C/C(C)=C1/SC(=S)NC1=O)=C1\SC(=S)NC1=O,20*,7,/,-2
COC(=O)C1=C(c2ccc(OCc3ccccc3)cc2)C[C@@H]2CC[C@H]1N2C(=O)NCCCc1ccccc1,0,11,-1,12*
Cc1ccc(-n2c(C)cc(C(=O)Cn3nc(C(=O)O)c4ccccc4c3=O)c2C)cc1,-4,79*,/,0
CSc1ccc(CN(C)C(=O)c2cc3ccccc3o2)cc1,/,54*,3,1
COc1ccccc1CNC(=O)CN(c1ccc(C)cc1)S(=O)(=O)c1c(C)noc1C,0,29,-1,2
COc1ccc2c(c1)Cc1cc(NC(=O)c3ccccc3-c3ccccc3C(=O)O)ccc1-2,11*,12,0,-3
O=C(O)c1cccc(-c2ccc(/C=N/Nc3ccc([N+](=O)[O-])cc3)o2)c1,23*,-7,2,2
CCCCCCCCNS(=O)(=O)CCNCc1ccccc1OC,-1,53*,0,1
COc1ccc(S(=O)(=O)Nc2cccc3c2O[C@H](CN(C)CC2CC2)[C@H](C)CN([C@@H](C)CO)C3=O)cc1,/,/,-5,0
CCOC(=O)c1nnn(-c2nonc2N)c1-c1ccc(Cl)cc1,-2,2,/,9
O=C(O)c1ccc(N/N=C/c2ccc(-c3cc(Cl)ccc3Cl)o2)cc1,2,-5,-3,-5
Cc1ccccc1NCC(=O)c1ccc(Br)cc1,-3,176*,-2,3
